Results on 8 compounds are retold here after PubChem BioAssay (NCI).

Some test systems named below: HCT-15 colon; HT29 colon; SNB-75 CNS; SNB-19 CNS; U251 CNS; PC-3 prostate; SK-MEL-5 melanoma; UACC-62 melanoma; LOX IMVI melanoma; SK-MEL-28 melanoma; EKVX NSCLC; SN12C renal; UO-31 renal; TK-10 renal; ACHN renal; CAKI-1 renal; CCRF-CEM leukemia; MOLT-4 leukemia; A498 renal; SK-MEL-2 melanoma.
What all share (experiment): NCI-60 one-dose screen, 48 h (100 = growth as untreated, 0 = no growth, -100 = all killed)
Common to all, as to conditions: 10 µM unless noted

SMILES strings stand for the structures. Compounds without any hit were thinned out: in the full panel of roughly 83,000, 20% have a hit.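 Values shown are percent growth following 48 h exposure of cells in 96-well plates to a single concentration of compound; below 10 was considered active.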 Values without a mark were called inactive. Active and inactive are the calls of the source.

On to `COc1ccccc1OCC(=O)N1CCCCCC1`, for which the growth in the experiment on HCT-15 colon was 103%; in the experiment with HT29 colon, 95.2%; in the experiment with SNB-75 CNS it was 91.4%; in the experiment with SNB-19 CNS, 96.2%; in the experiment with U251 CNS it was 95.3%; with PC-3 prostate it was 89.8%. Moreover, the growth with SK-MEL-5 melanoma was 100%; in the experiment with UACC-62 melanoma, 99.4%; with LOX IMVI melanoma, 93.6%; with SK-MEL-28 melanoma, 101%; in the experiment with EKVX NSCLC, 89.6%; with SN12C renal it was 103%. In addition, the growth in the experiment with UO-31 renal was 92%; in the experiment with TK-10 renal, 96.1%; with ACHN renal, 105%; with CAKI-1 renal, 84.1%; in the experiment on CCRF-CEM leukemia it was 101%; in the experiment on MOLT-4 leukemia, 86.9%.

As for `O=C(N/N=C/c1ccc(O)c(O)c1)c1sc2ccccc2c1Cl`, the growth with HCT-15 colon is 33.9%; in the experiment with HT29 colon it was 105%; in the experiment with SNB-75 CNS, 83.2%; in the experiment with SNB-19 CNS, 59.4%; in the experiment with U251 CNS it was 59.2%; in the experiment with PC-3 prostate it was 66.6%. The growth was 81.8% in the experiment with SK-MEL-5 melanoma; 73.8% in the experiment with UACC-62 melanoma; 68.7% in the experiment with LOX IMVI melanoma; 56.8% in the experiment on SK-MEL-28 melanoma; 98.3% in the experiment on EKVX NSCLC; 77.1% in the experiment with SN12C renal. Also, the growth in the experiment on UO-31 renal was 61%; with TK-10 renal, 109%; with ACHN renal, 62.9%; with CAKI-1 renal, 84.7%; with A498 renal, 71.4%; with CCRF-CEM leukemia, 14.1%. Moreover, in the experiment with MOLT-4 leukemia, the growth is 43.7%.

Regarding `O=C(O)CCCCCCCCCCCCCCC(=O)O`, the growth in the experiment on HCT-15 colon was 104%; with HT29 colon, 104%; in the experiment with SNB-75 CNS, 88.2%; in the experiment on SNB-19 CNS, 99.1%; in the experiment on U251 CNS it was 93.7%; with PC-3 prostate, 92.6%. The growth with SK-MEL-5 melanoma is 103%; with UACC-62 melanoma it was 95.1%; with LOX IMVI melanoma, 98.6%; with SK-MEL-28 melanoma it was 106%; in the experiment on EKVX NSCLC, 106%; in the experiment on SN12C renal it was 93.8%. Besides, the growth with UO-31 renal is 99.8%; with TK-10 renal, 90.4%; in the experiment on ACHN renal, 107%; with CAKI-1 renal, 103%; in the experiment on A498 renal it was 76.9%; in the experiment on CCRF-CEM leukemia, 96.1%. Also, the growth in the experiment with MOLT-4 leukemia was 103%.

Consider `Cc1ccc(C2CC(c3cccc(Nc4ccncc4)c3)=NN2c2ccccc2)cc1` (stereo not drawn), for which the growth with HCT-15 colon was -82.6% (active); with HT29 colon, -42% (active); with SNB-75 CNS, -95.6% (active); in the experiment on SNB-19 CNS, -76.8% (active); in the experiment with U251 CNS, -54.1% (active); with PC-3 prostate it was -66.7% (active). Further, the growth in the experiment with SK-MEL-5 melanoma is -94.1% (active); in the experiment on UACC-62 melanoma, -94.9% (active); in the experiment on LOX IMVI melanoma, -100% (active); in the experiment on SK-MEL-28 melanoma it was -98.9% (active); with EKVX NSCLC, -51.9% (active); in the experiment with SN12C renal it was -93.1% (active). Moreover, the growth was -100% (active) in the experiment with UO-31 renal; -83.6% (active) in the experiment with TK-10 renal; -99.8% (active) in the experiment with ACHN renal; -94.6% (active) in the experiment on CAKI-1 renal; 30.7% in the experiment on A498 renal; -24.5% (active) with CCRF-CEM leukemia. For the same compound, the growth in the experiment on MOLT-4 leukemia is -26.8% (active).

Consider `CC1(C)[C@H](O)CC[C@]2(C)[C@@H]1CC[C@@]13C[C@@H](CC[C@H]12)[C@@](O)(CO)C3`, for which the growth in the experiment with HCT-15 colon was 105%; in the experiment with HT29 colon, 112%; with SNB-75 CNS, 102%; with SNB-19 CNS, 99.7%; with U251 CNS it was 108%; with PC-3 prostate, 111%. The growth is 101% in the experiment with SK-MEL-5 melanoma; 105% with UACC-62 melanoma; 103% with LOX IMVI melanoma; 108% with SK-MEL-28 melanoma; 106% with SK-MEL-2 melanoma; 93.6% in the experiment with UO-31 renal. In addition, the growth is 108% in the experiment with TK-10 renal; 106% with ACHN renal; 97.8% in the experiment with CAKI-1 renal; 96.9% in the experiment with A498 renal; 106% in the experiment with CCRF-CEM leukemia; 108% in the experiment on MOLT-4 leukemia.

For `CCN1C(=O)/C(=c2\sc3n(c2=O)NC2C(N=3)N(CC)C(=O)N2CC)c2ccccc21` (stereo not drawn), the growth in the experiment on HCT-15 colon is 33.7%; with HT29 colon it was 12.9%; in the experiment on SNB-75 CNS, 7.11% (active); with SNB-19 CNS, 50.8%; with U251 CNS, 33.4%; in the experiment with PC-3 prostate, 29.6%. For the same compound, the growth in the experiment with SK-MEL-5 melanoma is 30.9%; in the experiment on UACC-62 melanoma, 43.9%; in the experiment on LOX IMVI melanoma, 55.4%; in the experiment on SK-MEL-28 melanoma, 55.5%; with EKVX NSCLC, 60.4%; in the experiment on SN12C renal, 43.8%. Moreover, the growth in the experiment with UO-31 renal is 48.9%; with TK-10 renal, 83.3%; in the experiment with ACHN renal, 49.3%; in the experiment on CAKI-1 renal, 42.1%; in the experiment with A498 renal, -17.8% (active); in the experiment with MOLT-4 leukemia it was 58.9%.

Turning to `c1cnc2nc3c(cc2c1)oc1ccccc13`, the growth in the experiment with HCT-15 colon was 101%; in the experiment with HT29 colon, 105%; in the experiment with SNB-75 CNS it was 76.6%; in the experiment on SNB-19 CNS it was 92%; with U251 CNS, 97%; in the experiment on PC-3 prostate, 104%. Moreover, the growth was 91.2% in the experiment on SK-MEL-5 melanoma; 87.1% with UACC-62 melanoma; 97.7% with LOX IMVI melanoma; 111% in the experiment on SK-MEL-28 melanoma; 102% in the experiment on EKVX NSCLC; 94.8% with SN12C renal. Also, the growth is 68.3% in the experiment on UO-31 renal; 107% with TK-10 renal; 93.3% in the experiment on ACHN renal; 80% with CAKI-1 renal; 69.3% with A498 renal; 90.9% in the experiment on CCRF-CEM leukemia. Also, the growth in the experiment with MOLT-4 leukemia is 92.8%.

With `O=C(Nc1cccc(Cl)c1)c1cc(Cl)ccc1O`, the growth with HCT-15 colon is 12%; with HT29 colon, 15.5%; with SNB-75 CNS it was -26.8% (active); in the experiment on SNB-19 CNS it was 15.9%; in the experiment with U251 CNS it was 15.7%; with PC-3 prostate, -4.48% (active). Further, the growth in the experiment on SK-MEL-5 melanoma was -54.4% (active); in the experiment with UACC-62 melanoma it was 0.352% (active); with LOX IMVI melanoma, -32.5% (active); in the experiment on SK-MEL-28 melanoma, 10.1%; in the experiment on EKVX NSCLC, 7.96% (active); in the experiment on SN12C renal it was -0.418% (active). The growth in the experiment with UO-31 renal is 7.54% (active); in the experiment with TK-10 renal, 13.4%; in the experiment on ACHN renal it was -0.748% (active); in the experiment with CAKI-1 renal it was -7.81% (active); with CCRF-CEM leukemia it was 12.9%; in the experiment with MOLT-4 leukemia, 4.18% (active).
